# Compounds with a hit are over-represented: about 19% of the library has one in this group of screens.
# IL1B secr inh – qHTS for Inhibitors of Inflammasome Signaling: IL-1-beta AlphaLISA Primary Screen; THP-1 LPS/ATP IL-1B secretion, AlphaLISA, 16 h; stronger effect = lower value; activity change, % at 57.5 µM; 4.7% of 360,000 active; in the data active = activity change below about -50%; inconclusive = mostly about -30% to -49%
#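 THP-1 cells pretreated 1 hr with compounds (up to 57.5 uM final), then stimulated with LPS (250 ng/mL final) plus ATP (1.25 mM final); secreted IL-1B measured by AlphaLISA after 16 hr, decreased signal indicating inhibition.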
# DT40 TDP1 no CPT – qHTS for Inhibitors of human tyrosyl-DNA phosphodiesterase 1 (TDP1): qHTS in cells in absence of CPT. DT40 Tdp1-/- hTDP1 cells, no CPT, ATP luminescence, 48 h. Potency, µM (highest dose often 46.2 µM), hits mostly inhibitors. 15% of 420,000 active. AID 686978, 2013; note: nearly all actives have a fitted effect of over 55% in size
#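 Compound effects on proliferation are scored in DT40 Tdp1-/-;hTDP1 cells in the absence of CPT. ATP levels (CellTiter-Glo luminescence) are recorded after a ≥48 hr, 37 °C incubation.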
# ELG1 DNA repair – qHTS screen for small molecules that inhibit ELG1-dependent DNA repair in human embryonic kidney (HEK293T) cells expressing luciferase-tagged ELG1; HEK293T ELG1-luciferase reporter, luminescence, 16 h; DNA damage induced by 5-fluorouridine; Potency, µM (titrated, usually from 46.1 µM), actives largely listed as inhibitors; 2.3% of 330,000 active; AID 504467, 2011; note: nearly all actives have a fitted effect of over 55% in size
#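 Step one: seed 2,000 cells per well. Step two: pin-transfer compound or DMSO alongside 5-fluorouridine. Step three: incubate 16 hr, 37 °C, 5% CO2. Step four: add ONE-Glo, wait 30 min, read luminescence.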
# Giardia kill – Small Molecules that selectively kill Giardia lamblia: qHTS. activity change, % at 7.66 µM, hits read low. Giardia lamblia trophozoite viability. 0.15% of 340,000 active; in the data active = activity change below about -80%; inconclusive = between about -30% and that limit;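 note: parasites exposed to compound for two days anaerobically before the ATP read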
#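 Viability, read as ATP luminescence: trophozoites at 100 cells/well, compound added, 48 hrs anaerobic at 37 deg C, then 15-30 min room-temperature development before reading.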
# TDP1 inh – qHTS Assay for Inhibitors of Tyrosyl-DNA Phosphodiesterase (TDP1); Potency, µM (doses to about 130 µM), hits mostly inhibitors; 0.28% of 350,000 active; AID 485290, 2010; recombinant TDP1, AlphaScreen DNA substrate cleavage; Tyrosyl-DNA phosphodiesterase 1 (Homo sapiens), Q9NUW8; note: nearly all actives have a fitted effect of over 40% in size
# Target sequence (Q9NUW8 whole entry, looked up): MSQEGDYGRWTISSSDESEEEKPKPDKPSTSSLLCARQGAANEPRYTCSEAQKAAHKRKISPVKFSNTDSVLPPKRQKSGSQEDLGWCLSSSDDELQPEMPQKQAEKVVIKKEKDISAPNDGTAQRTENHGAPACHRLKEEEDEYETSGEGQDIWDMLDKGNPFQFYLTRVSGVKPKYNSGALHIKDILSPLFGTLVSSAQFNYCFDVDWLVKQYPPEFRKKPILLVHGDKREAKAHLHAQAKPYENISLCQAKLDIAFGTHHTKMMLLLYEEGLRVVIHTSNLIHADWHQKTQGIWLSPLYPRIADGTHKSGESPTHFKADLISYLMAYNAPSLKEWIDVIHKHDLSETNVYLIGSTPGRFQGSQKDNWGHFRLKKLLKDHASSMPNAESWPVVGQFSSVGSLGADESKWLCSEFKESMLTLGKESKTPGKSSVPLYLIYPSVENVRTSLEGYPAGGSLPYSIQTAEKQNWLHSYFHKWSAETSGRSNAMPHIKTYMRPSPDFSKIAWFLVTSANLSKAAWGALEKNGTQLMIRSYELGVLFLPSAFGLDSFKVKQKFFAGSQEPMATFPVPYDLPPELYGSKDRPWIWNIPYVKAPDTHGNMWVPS
#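 E. coli-derived human Tdp1, 1 nM final. Cpd preinc 15 min RT; substrate 15 nM final, 5 min RT; AS bead mix 10 ug/ml final, 10 min RT. Signal loss = tyrosine-FITC cleavage. No-enzyme wells = max signal.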
# TDP1 cell CPT – qHTS for Inhibitors of human tyrosyl-DNA phosphodiesterase 1 (TDP1): qHTS in cells in presence of CPT | chicken DT40 Tdp1-/-;hTDP1 cells + 20 nM CPT, ATP luminescence, 48 h | Potency, µM (titrated, usually from 46.2 µM), actives largely listed as inhibitors | 12% of 420,000 active; note: nearly all actives have a fitted effect of over 55% in size
#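 Chicken DT40 Tdp1-/- cells complemented with human TDP1, 400 cells/well, exposed to compounds plus 20 nM camptothecin for at least 48 h at 37 C; viability read as ATP content by CellTiter-Glo luminescence.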
# Hits are given with their value; i = inactive; ? = inconclusive; nt = no result shown. Unless noted, calls come from the whole dose curve; as a rule, active = well fitted curve in the direction sought with a large enough effect; inconclusive = small, poorly fitted or top-dose-only effect, or another doubt; inactive = no such curve, though single readings can be large; an effect the other way counts as inactive or inconclusive.
SMILES,IL1B secr inh,DT40 TDP1 no CPT,ELG1 DNA repair,Giardia kill,TDP1 inh,TDP1 cell CPT
O=C(c1cc(-c2ccccc2)n[nH]1)N1CCN(S(=O)(=O)c2ccccc2)CC1,i,?,i,i,nt,?
CS(=O)(=O)c1ccc(C(=O)OCc2nnc(-c3ccccc3)o2)cc1[N+](=O)[O-],-70,10µM,i,i,i,3.7µM
Cc1ccn2c(=O)c(NC(=O)c3cccc([N+](=O)[O-])c3C)c(C)nc2c1,nt,18.4µM,nt,nt,i,14.6µM
Clc1ccc(CN2CCCCCC2)cc1,i,i,i,i,nt,i
O=C1OC[C@H]2CCCN2C(=O)[C@@H](CC(=O)N(CCO)Cc2ccccc2)C/C=C\CC[C@@H]1Cc1ccc(F)cc1,i,21µM,?,i,i,18µM
CCn1c(CC2C(=O)N(C)c3ccccc32)nc2ccccc2c1=O (stereo not given),nt,i,nt,nt,i,i
COc1cccc(-c2nc(NCCc3c[nH]c4ccc(OC)cc34)c3ccccc3n2)c1,nt,?,nt,nt,i,?
CCOC(=O)C(C(=O)OCC)N(C#N)c1nc(C)cc(C)n1,i,i,i,i,i,i
CC(=O)N1CCN(C(=O)C(Cc2c[nH]c3ccccc23)NC(=O)c2ccccc2Cl)CC1 (stereo not given),i,i,i,i,i,i
COc1cc(NC(=O)c2ccco2)c(OC)cc1NC(=O)CCC(=O)Nc1cc(C)ccc1C,i,i,?,i,i,i
Cc1ccc(C(=O)Nc2ccc(C(=O)N/N=C/c3c[nH]c4ccccc34)cc2)cc1,i,?,?,i,i,?
O=C(CCNC(=O)c1ccccc1Cl)Nc1nc(-c2ccccc2Cl)cs1,i,18µM,?,i,i,?
CCOC(=O)c1cc(-c2ccc(C)cc2)n(CCC(=O)NCCN(C)C)c1C,i,i,i,i,i,?
Cc1ccc2sc(C)cc(=O)c2c1,i,i,nt,i,nt,i
CCOc1cccc(N2CCN(CCNC(=O)Nc3ccc(C)cc3)CC2)c1C,-68,?,?,i,nt,?
Cc1cccc(C)c1NC(=O)CNC(=O)Cn1nc(C)c(C)c(C#N)c1=O,i,i,i,i,i,i
Cc1nc2ccccc2n1CC(O)COc1ccc(Br)cc1 (stereo not given),?,18.4µM,?,i,i,?
CN(C)c1ccc(C(CNC(=O)Cc2ccc(Cl)cc2)N2CCOCC2)cc1 (stereo not given),nt,?,nt,nt,i,?
c1ccc(Nc2nc(-c3ccccc3)c(-c3ccccc3)s2)cc1,nt,?,nt,i,nt,28µM
CC1=NN(c2ccccc2)C(=O)/C1=C\C=C1\N(C)c2ccccc2C1(C)C,i,23.1µM,?,i,i,?
CCCCOc1ccc(CN=C(N)N)cc1Cl,-74.0,1.46µM,?,i,i,2.31µM
O=C1c2ccccc2C(Nc2ccc(S(=O)(=O)N3CCCCC3)cc2)N1c1ccccn1 (stereo not given),?,20.6µM,?,i,i,?
COc1cc(OC)cc(C(=O)Nc2ccc(Nc3ccccc3)cc2)c1,i,?,?,i,nt,20.6µM
CN(C(=S)Nc1ccc(F)cc1)C(c1ccccc1)c1ccccc1,i,?,?,i,nt,?
CC(=O)N1N=C(c2ccccc2)CC1c1ccc(F)cc1 (stereo not given),i,?,?,i,nt,i
SMILES,IL1B secr inh,DT40 TDP1 no CPT,ELG1 DNA repair,Giardia kill,TDP1 inh,TDP1 cell CPT
COc1ccc(/C=C/c2onc(C)c2S(=O)(=O)N2CCC(C(=O)N3CCC(C)CC3)CC2)cc1,?,16µM,?,i,i,16µM
Cc1cc(Br)c(NC(=O)c2c(-c3c(Cl)cccc3Cl)noc2C)c(Br)c1,i,?,i,i,i,20.6µM
NC(c1csc(NC(=O)Nc2cccc(Cl)c2)n1)C1CCCCC1 (stereo not given),-96,?,nt,nt,nt,18µM
Cc1ccccc1Oc1ccc(-c2nc(N)nc(N)n2)cc1,i,?,i,i,i,i
CC1CC(C)CN(C(=O)CCNC(=O)c2ccccc2Cl)C1 (stereo not given),i,i,?,i,i,i
Cc1ccc(CSC2=NS(=O)(=O)c3ccccc32)cc1,nt,11.2µM,nt,i,i,8.91µM
NC(COCc1ccccc1)c1csc(NC(=O)Nc2cccc(C(F)(F)F)c2)n1 (stereo not given),-55,?,nt,nt,nt,21µM
COC(=O)c1ccc(NC(=O)C2CC(=O)N(c3ccc(C)cc3)C2)cc1 (stereo not given),i,i,?,i,i,i
COc1ccc(Nc2nnc(-n3nc(C)cc3C)c3ccccc23)cc1,nt,i,nt,nt,i,i
O=C(CN1C(=O)CSc2ccc(S(=O)(=O)N3CCCC3)cc21)Nc1cccc(Cl)c1,nt,23µM,nt,nt,i,?
Cc1ccc(C(C)C)c(OCc2nn(CC(=O)c3ccc(OC(F)F)cc3)c3[n+]2CCCCC3)c1,-107.4,0.581µM,?,i,i,0.581µM
COc1ccc(C2CC(c3ccccc3)Oc3cc(OC)ccc32)cc1 (stereo not given),nt,nt,nt,i,i,nt
COc1ccc(Cl)cc1NC(=O)CN(C)C(=O)c1ccc2c(c1)CC(c1ccccc1)OC2=O (stereo not given),i,16µM,?,i,i,15µM
C/C(=N/NS(=O)(=O)c1ccc(C(C)(C)C)cc1)c1ccc2c(c1)OCO2,i,i,i,i,i,i
CN1CCC(=NNc2ncnc3sc4c(c23)CCCC4)CC1,i,21µM,?,i,i,16µM
C[C@]12C[C@H](O)[C@H]3[C@@H](CCC4=CC(=O)CC[C@@]43C)[C@@H]1CC[C@@H]2C(=O)CO,i,?,i,i,i,?
CC(C)N(C)c1ncnc2c1ncn2[C@H]1CN(C2CCCC2)C[C@@H](CO)O1,i,i,nt,nt,nt,i
CCCCn1cc(S(=O)(=O)c2ccc(Cl)cc2)c(=O)c2cc(F)c(N3CCCCC3)cc21,nt,12µM,nt,nt,i,12µM
CCN1CCN(c2ccc(S(=O)(=O)N3CCOCC3)cc2NC(=O)/C=C/c2ccc(OC)cc2OC)CC1,i,?,i,i,i,25.9µM
Cc1ccc(S(=O)(=O)C(C#N)c2nc3ccccc3nc2N2CC(C)OC(C)C2)cc1C (stereo not given),i,14.6µM,?,i,i,?
CCOc1ccc(-n2cc(C(=O)Nc3cccc(Cl)c3)c3cc(OC)c(OC)cc3c2=O)cc1,?,i,?,i,i,i
CC1CCN(C(=O)C(C)OC(=O)CSc2ccc([N+](=O)[O-])cc2)CC1 (stereo not given),i,?,i,i,i,?
Cc1ccc(C)c(NC(=O)CSc2ccc3nc(-c4ccccc4)cn3n2)c1,nt,?,nt,nt,i,?

# Assay outcomes as filed in PubChem BioAssay.
